This note sets out measurements from ChEMBL document CHEMBL2218924, “A broad activity screen in support of a chemogenomic map for kinase signalling research and drug discovery” (Biochem J, 2013).

Usually residual activity stands for the signal under treatment as a percentage of the control signal.

This assay deals with Rho-associated protein kinase 1 (Homo sapiens) (UniProt Q13464). The note with it: at 10 µM.
Sequence of Rho-associated protein kinase 1 (Homo sapiens) (Q13464 2-1354 limits assumed): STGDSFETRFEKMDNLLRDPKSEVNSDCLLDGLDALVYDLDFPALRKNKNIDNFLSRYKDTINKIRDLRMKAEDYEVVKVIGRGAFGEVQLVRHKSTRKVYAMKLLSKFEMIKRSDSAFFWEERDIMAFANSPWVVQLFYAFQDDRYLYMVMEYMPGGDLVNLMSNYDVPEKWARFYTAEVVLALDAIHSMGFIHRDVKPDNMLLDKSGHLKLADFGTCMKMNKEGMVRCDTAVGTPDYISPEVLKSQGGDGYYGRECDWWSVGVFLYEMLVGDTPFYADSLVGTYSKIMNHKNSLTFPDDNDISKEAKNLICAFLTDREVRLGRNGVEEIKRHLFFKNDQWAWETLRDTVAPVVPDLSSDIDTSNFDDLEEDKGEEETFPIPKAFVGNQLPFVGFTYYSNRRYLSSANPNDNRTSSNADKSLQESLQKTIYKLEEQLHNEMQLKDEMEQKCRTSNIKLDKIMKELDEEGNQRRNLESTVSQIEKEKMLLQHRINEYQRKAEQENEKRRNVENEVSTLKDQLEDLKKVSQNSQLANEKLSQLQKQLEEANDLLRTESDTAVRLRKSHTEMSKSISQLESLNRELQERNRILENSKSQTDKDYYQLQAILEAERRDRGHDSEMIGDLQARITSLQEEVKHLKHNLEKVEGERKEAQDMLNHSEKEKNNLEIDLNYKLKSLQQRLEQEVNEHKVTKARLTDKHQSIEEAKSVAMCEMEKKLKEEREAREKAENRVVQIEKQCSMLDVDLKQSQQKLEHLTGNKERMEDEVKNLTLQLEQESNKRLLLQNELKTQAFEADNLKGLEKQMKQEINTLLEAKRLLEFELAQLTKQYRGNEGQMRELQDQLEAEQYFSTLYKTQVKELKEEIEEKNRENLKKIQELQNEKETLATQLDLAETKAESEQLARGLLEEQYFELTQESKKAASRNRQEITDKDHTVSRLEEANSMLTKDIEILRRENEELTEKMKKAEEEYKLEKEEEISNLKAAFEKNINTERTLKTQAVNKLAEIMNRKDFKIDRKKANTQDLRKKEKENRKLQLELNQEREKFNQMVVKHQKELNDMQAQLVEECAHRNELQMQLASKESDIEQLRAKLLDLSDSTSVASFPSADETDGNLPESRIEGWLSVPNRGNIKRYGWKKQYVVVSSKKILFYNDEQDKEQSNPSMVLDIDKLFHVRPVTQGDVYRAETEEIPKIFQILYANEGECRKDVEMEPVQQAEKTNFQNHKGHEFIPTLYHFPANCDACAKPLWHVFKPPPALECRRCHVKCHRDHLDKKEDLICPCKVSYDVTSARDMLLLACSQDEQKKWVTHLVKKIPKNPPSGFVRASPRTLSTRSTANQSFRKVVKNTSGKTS
As for `O=C1NC(=O)C(c2cn(CCCn3ccnc3)c3ccccc23)=C1Nc1ccccc1`, the residual activity worked out at 121%. As to `O=S(=O)(NCCNC/C=C/c1ccc(Br)cc1)c1cccc2cnccc12`, the residual activity came to 29%. `COc1ccc(COc2ccc(Cc3cnc(N)nc3N)cc2OC)cc1`: the residual activity turned out to be 120%. Take `Oc1cccc(-c2nc(N3CCOCC3)c3oc4ncccc4c3n2)c1`: the residual activity is 125%. In the case of `CCCCc1c(-c2ccc(OC)cc2)[nH]c2nccnc12`, the residual activity worked out at 102%. The value for `CC(C)N(CCC(=O)c1ccc2ccccc2c1)Cc1ccccc1` was 133%. As to `Cn1c2ccccc2c2c3c(c4c5ccccc5n(CCC#N)c4c21)CNC3=O`, the residual activity is 97%. Turning to `NC(=O)c1ccc(-c2nc(-c3ccc4c(c3)OCCO4)c(-c3ccccn3)[nH]2)cc1`, the residual activity came to 90%. `CN(C)S(=O)(=O)c1ccc2c(c1)/C(=C/c1cc3c([nH]1)CCCC3)C(=O)N2`: the residual activity worked out at 100%. `COc1ccc2c(c1)c(C1=C(c3c[nH]c4ccccc34)C(=O)NC1=O)cn2CCCN(C)C`: the residual activity was 124%. Regarding `c1ccc(-c2cnc(Nc3ccc(OCCN4CCCC4)cc3)s2)cc1`, the residual activity stood at 110%. On to `Nc1nc(Nc2ccc(S(N)(=O)=O)cc2)nn1C(=O)c1c(F)cccc1F`, for which the residual activity amounted to 16%. The value for `Nc1nccc(-c2c(-c3ccc(F)cc3)ncn2C2CCNCC2)n1` was 121%; that for `NCCNc1ncc(C(N)=O)c(Nc2cccc(C(F)(F)F)c2)n1` was 103%. In the case of `O=C(Nc1nc2ccccc2n1CCN1CCOCC1)c1cccc([N+](=O)[O-])c1` it was 106%; in that of `N#C/C(=C\c1ccc(O)c(O)c1)C(=O)NCc1ccccc1`, 123%; in that of `O=S(=O)(c1cccc2cnccc12)N1CCCNCC1`, 36%.

As for `O=C(c1cc2cc(O)ccc2[nH]1)c1cc2cc(O)ccc2[nH]1`, the residual activity stood at 72%.
